Test results published in PubChem BioAssay (EPA / NIEHS).
Results filed as inconclusive are left out. The source made the active and inactive calls. Rule for the calls: active = hit-call score of the fitted dose curve at least 0.9, where 1 is the maximum; inconclusive = response in the unintended direction; inactive = score below 0.9.

These compounds were tested against Nuclear receptor subfamily 1 group I member 3 (Homo sapiens) (UniProt Q14994) (assay: ATG_CAR_TRANS: Attagene TRANS-FACTORIAL HepG2 Assay for human Constitutive Androstane Receptor (CAR) (AID 2282969;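 note: activators raise reporter mRNA above DMSO so AC50 marks induction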)). Settings: HepG2 Attagene TRANS-FACTORIAL CAR reporter.
Description: ATG_TRANS is a cell-based, multiplexed-readout assay that uses HepG2, a human liver cell line, with measurements taken at 24 hours after chemical dosing in a 24-well plate.ATG_CAR_TRANS is one of 30 assay component(s) measured or calculated from the ATG_TRANS assay. It is designed to make measurements of mRNA induction, a form of inducible reporter, as detected with fluorescence intensity signals by Reverse transcription polymerase chain reaction (RT-PCR) and Capillary electrophoresis technology.Data from the assay component ATG_CAR_TRANS was analyzed into 1 assay endpoint. This assay endpoint, ATG_CAR_TRANS, was analyzed in the positive analysis fitting direction relative to DMSO as the negative control and baseline of activity. Using a type of inducible reporter, measures of mRNA for gain-of-signal activity can be used to understand the reporter gene at the transcription factor-level as they relate to the gene NR1I3. Furthermore, this assay endpoint can be referred to as a primary readout, because this assay has produced multiple assay endpoints where this one serves a reporter gene function. To generalize the intended target to other relatable targets, this assay endpoint is annotated to the nuclear receptor intended target family, where the subfamily is non-steroidal.
Human liver HepG2 cells are transiently transfected with multiple reporter transcription units (MRTUs) in 6-well plates using FuGene 6 reagent (Roche; 3 ml FuGene/1 mg DNA). The MRTU constructs are regulated by a cis-regulating element (promoter). […] A major difference between the CIS and TRANS system is that in CIS activities of endogenous TFs are measured, whereas the TRANS assay evaluates changes in activities of exogenous, chimeric NR-Gal4 proteins. […] At the end of 24 hour incubation, total RNA was isolated using TriZol reagent (Invitrogen). The isolated RNA is then reverse-transcribed using oligo(dT) primer and Mo-MLV reverse transcriptase (Invitrogen) with DNAse I (Ambion) treatment for 30 min. The one-tenth of the produced cDNA was amplified by PCR using Taq DNA polymerase (Invitrogen) and two reporter sequence-specific primers. The PCR products were fluorescently labeled by primer extension with 6-arboxyfluorescein (6-FAM) 5'-labeled reporter sequence-specific primer (2 min at 95 C, 20 s at 68 C and 10 min at 72 C) and these products were digested with 5U of HpaI (New England Biolabs) for 2h at 37 C. The fragments were purified using Qiaquick PCR columns (Qiagen), analyzed on an ABI 3130xL genetic analyzer (Applied Biosystems) with peak positions identified by using a set of X-rhodamine (ROX)-labeled MapMarker1000 molecular weight standards (BioVentures). The raw capillary electrophoresis data was processed using Attagraph software (Attagene).

Nuclear receptor subfamily 1 group I member 3 (Homo sapiens), sequence (Q14994 whole entry, looked up): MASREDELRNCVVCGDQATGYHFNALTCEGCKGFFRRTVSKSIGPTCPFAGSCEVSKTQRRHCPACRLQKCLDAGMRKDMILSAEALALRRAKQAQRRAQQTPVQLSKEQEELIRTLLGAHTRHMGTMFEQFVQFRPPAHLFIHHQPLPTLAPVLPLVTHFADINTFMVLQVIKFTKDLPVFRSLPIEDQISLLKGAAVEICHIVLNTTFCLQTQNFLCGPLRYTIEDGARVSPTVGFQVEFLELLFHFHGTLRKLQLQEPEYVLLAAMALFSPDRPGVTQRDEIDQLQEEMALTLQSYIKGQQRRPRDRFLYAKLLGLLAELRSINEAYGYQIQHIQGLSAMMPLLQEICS

SMILES	outcome
CC(CO)c1ccccc1 (stereo not given)	inactive
OCCN1CCOCC1	inactive
COC(=O)c1cccc(C(=O)OC)c1	inactive
COc1ccc(C(C)=O)cc1	inactive
COC(=O)C(C)Oc1ccc(Oc2ncc(C(F)(F)F)cc2Cl)cc1 (stereo not given)	inactive
CCCCOCC(C)OCC(C)O (stereo not given)	inactive
CCCO[Si](OCCC)(OCCC)OCCC	inactive
Cc1cc(N)n(-c2ccccc2)n1	inactive
CCCCOCCOC(=O)c1ccccc1C(=O)OCCOCCCC	inactive
O=C(O)c1ccc(C(=O)O)c(C(=O)O)c1	inactive
O=Cc1ccccc1O	inactive
C=C1CC/C=C(\C)CC[C@@H]2[C@@H]1CC2(C)C	inactive
CCC(C)(C)C1CCC(OC)CC1 (stereo not given)	inactive
CC(C)CCOC(=O)CC(C)C	inactive
CC(C)(C)c1ccc(S)cc1	inactive
CCCCCCCCCCCCCC(=O)OCC	inactive
CC(=O)Nc1cc(S(=O)(=O)O)cc2cc(S(=O)(=O)O)c(N=Nc3ccccc3)c(O)c12	inactive
CC(C)C(=O)OCC=Cc1ccccc1	inactive
O=C1OCc2ccccc21	inactive
C=C(C)C(=O)OCCN(C)C	inactive

SMILES	outcome
Cc1cc(O)c2c(c1)C(=O)c1cc(O)cc(O)c1C2=O	inactive
CC(C)CCCC(C)(C)O	inactive
N#CCCNCCC#N	inactive
CC(=O)CCC(=O)O	inactive
C=C1CC[C@H]2O[C@]2(C)CC[C@@H]2[C@@H]1CC2(C)C	inactive
CCCCCCCCCCCCN1CCOCC1	inactive
C=COCC1CCC(COC=C)CC1 (stereo not given)	inactive
CC(C)N1C(=O)c2ccccc2C1=O	inactive
CCNC(=S)NCC	inactive
CC1=CC(C)C(C=O)C(C)C1 (stereo not given) (tested in a mixture with another compound)	inactive
Cc1cc(O)c(C)c(C)c1O	inactive
CC(C)Cc1ccc(C(C)C(=O)O)cc1 (stereo not given)	inactive
C[C@H](CCC(=O)O)[C@H]1CC[C@H]2[C@@H]3CC[C@@H]4C[C@H](O)CC[C@]4(C)[C@H]3CC[C@]12C	inactive
CCCCCCCCCCCCS	inactive
Cc1cccc(O)c1	inactive
CC1=CCC(C(C)C)=CC1	inactive
CC(=O)CCC=C(C)CCC=C(C)C	inactive
CC=CC(=O)C1=C(C)C=CCC1(C)C	inactive
c1ccc(OCCOc2ccccc2)cc1	inactive
CCOC(=O)C=Cc1ccccc1	inactive
